TGFb SMAD3 inh = blocks TGF-b signaling. HepG2 CAGA-GFP TGF-b/SMAD3 reporter, GFP fluorescence, 18 h; TGF-beta stimulated, 500 pg/mL final. Potency, µM (top dose mostly 46.1 µM), inactives show at the top dose activity, negative = inhibition, most hits filed as inhibitors. 1.2% of 410,000 active. AID 588855; note: potency is the fitted concentration of half-maximal effect; % is set by controls: 0 for no effect and ±100 for the full control effect; nearly all actives have a fitted effect of over 65% in size
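Inhibition of TGF-beta-driven CAGA-GFP reporter expression in HEPG2 cells is measured by cellular GFP fluorescence after 18 h stimulation with 500 pg/mL recombinant TGF-beta in 1% FBS medium at 37 degrees C.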
HepG2 viability = kills HepG2 cells in TGF-b inhibitor counter-screen | HepG2 CAGA-GFP viability, ATP luminescence, 18 h | Potency, µM (titrated, usually from 46.1 µM), for the others: at the highest dose activity change, negative = cytotoxicity, usual class: cytotoxic | 0.76% of 410,000 active; note: potency is the fitted concentration of half-maximal effect
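HepG2 CAGA-GFP cells (1000/well, DMEM with 1% FBS) received compound, then TGF-beta at 500 pg/mL final, and were incubated 18 hours at 37 degrees C. Viability was read by CellTiter-Glo luminescence. Media-only wells were set as complete cell-killing and DMSO as no toxicity.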
IL-1B inflam inh = inflammasome signaling inhibition, IL-1 beta readout; 4.7% of 360,000 active; THP-1 LPS/ATP IL-1B secretion, AlphaLISA, 16 h; stronger effect = lower value; activity change, % at 57.5 µM; in the data active = activity change below about -50%; inconclusive = mostly about -30% to -49%; note: % is set by controls: 0 for no effect and ±100 for the full control effect
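THP-1 cells pretreated 1 hr with compounds (up to 57.5 uM final), then stimulated with LPS (250 ng/mL final) plus ATP (1.25 mM final); secreted IL-1B measured by AlphaLISA after 16 hr, decreased signal indicating inhibition.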
TDP1 cell noCPT = qHTS for Inhibitors of human tyrosyl-DNA phosphodiesterase 1 (TDP1): qHTS in cells in absence of CPT | DT40 Tdp1-/- hTDP1 cells, no CPT, ATP luminescence, 48 h | Potency, µM (series often up to 46.2 µM), for inactives: top-dose activity change, negative = growth inhibition, hits mostly inhibitors | 15% of 420,000 active | AID 686978, 2013; note: potency is the fitted concentration of half-maximal effect; % is set by controls: 0 for no effect and ±100 for the full control effect; nearly all actives have a fitted effect of over 55% in size
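Compound effects on proliferation are scored in DT40 Tdp1-/-;hTDP1 cells in the absence of CPT. ATP levels (CellTiter-Glo luminescence) are recorded after a ≥48 hr, 37 °C incubation.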
TDP1 inh = blocks human tyrosyl-DNA phosphodiesterase 1 | Q9NUW8 | recombinant TDP1, AlphaScreen DNA substrate cleavage | Potency, µM (top dose mostly 130 µM), inactives show top-dose activity change, negative = inhibition, actives largely listed as inhibitors | 0.28% of 350,000 active | AID 485290; note: potency is the fitted concentration of half-maximal effect; % is set by controls: 0 for no effect and ±100 for the full control effect; nearly all actives have a fitted effect of over 40% in size
Target sequence (Q9NUW8 whole entry, looked up): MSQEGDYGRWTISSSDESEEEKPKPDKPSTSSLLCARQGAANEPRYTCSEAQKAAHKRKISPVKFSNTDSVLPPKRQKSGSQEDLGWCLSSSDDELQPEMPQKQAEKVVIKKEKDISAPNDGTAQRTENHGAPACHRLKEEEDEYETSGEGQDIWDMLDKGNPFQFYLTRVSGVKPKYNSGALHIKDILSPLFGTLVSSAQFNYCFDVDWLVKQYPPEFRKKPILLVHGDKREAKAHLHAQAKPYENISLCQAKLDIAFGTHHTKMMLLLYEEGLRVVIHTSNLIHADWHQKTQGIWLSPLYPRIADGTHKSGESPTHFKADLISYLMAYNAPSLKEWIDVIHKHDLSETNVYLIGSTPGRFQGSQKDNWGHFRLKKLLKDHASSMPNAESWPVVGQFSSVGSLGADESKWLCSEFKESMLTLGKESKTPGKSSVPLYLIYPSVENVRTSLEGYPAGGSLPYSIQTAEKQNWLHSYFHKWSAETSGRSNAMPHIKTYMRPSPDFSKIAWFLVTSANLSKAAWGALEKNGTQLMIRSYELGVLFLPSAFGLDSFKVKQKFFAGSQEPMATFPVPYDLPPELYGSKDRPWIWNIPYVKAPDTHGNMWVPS
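Tdp1 1 nM final; 15 min RT w/ cpd; substrate 15 nM, 5 min; beads 10 ug/ml, 10 min; AlphaScreen read. Neg ctrl: no enzyme.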
TDP1 cell CPT = growth inhibition of DT40 Tdp1-/-;hTDP1 cells with camptothecin (screen for TDP1 inhibitors) | chicken DT40 Tdp1-/-;hTDP1 cells + 20 nM CPT, ATP luminescence, 48 h | Potency, µM (highest dose often 46.2 µM), inactives show at the top dose activity change, negative = growth inhibition, actives largely listed as inhibitors | 12% of 420,000 active; note: potency is the fitted concentration of half-maximal effect; % is set by controls: 0 for no effect and ±100 for the full control effect; nearly all actives have a fitted effect of over 55% in size
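Chicken DT40 Tdp1-/- cells stably complemented with human TDP1 were seeded at 400 cells/well in medium containing 20 nM camptothecin, exposed to pin-transferred compounds, and grown at 37 °C for at least 48 hr. Viability was read as ATP luminescence.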
Numbers without * were called inactive; ? = inconclusive; / = not tested or not shown; [ ] = remark or other dose. Hits are enriched below; roughly 19% of the tested compounds scored in any of these assays. Unless noted, calls come from the whole dose curve; as a rule, active = well fitted curve in the direction sought with a large enough effect; inconclusive = small, poorly fitted or top-dose-only effect, or another doubt; inactive = no such curve, though single readings can be large; an effect the other way counts as inactive or inconclusive.

SMILES	TGFb SMAD3 inh	HepG2 viability	IL-1B inflam inh	TDP1 cell noCPT	TDP1 inh	TDP1 cell CPT
Cc1ncc2c(c1CNC(=O)/C=C/c1cccs1)CCN(C(=O)c1noc3c1CCCC3)C2	/	/	/	-4.4%	/	15.2%[9.04 µM]
Cc1c(NS(=O)(=O)c2ccc(C(=O)NCc3ccccc3)cc2)c(=O)n(-c2ccccc2)n1C	0.0%	1.2%	19.0	?	0.6%	-10.5%
O=C(O)CCCC1(C(=O)O)CCCC1	15.6%	-9.0%	22.2	-5.1%	/	1.1%
Cc1nn(Cc2ccc(Cl)cc2)c(C)c1NC(=O)CSc1n[nH]c(C)c1[N+](=O)[O-]	4.4%	10.0%	7.5	20.6µM*	3.4%	25.9µM*
CN(C)c1ccc(C=Cc2ccnc3ccccc23)cc1N	?	-40.8%	-1.2	10.3µM*	/	10.3µM*
CS(=O)(=O)Cc1ccc(C(=O)NC2CCSc3ccccc32)cc1 (stereo not given)	-1.3%	-2.6%	0.1	1.9%	3.5%	5.1%
Cc1nc2c3ccccc3nc(SCC(=O)N3CC(C)CC(C)C3)n2n1 (stereo not given)	-2.1%	-3.6%	-24.7	?	0.0%	?
COc1ccc(OC)c(NC(=O)C2(C)CCN2Cc2ccsc2)c1 (stereo not given)	-8.1%	-3.3%	-9.4	11.6µM*	/	16.4µM*
CC(NC(=O)c1cccc(OC2CCN(C3CCN(C)CC3)CC2)c1)c1ccccc1 (stereo not given)	-5.5%	-16.0%	-6.4	?	2.1%	?
C/C(=N\NC(=O)c1cc(C)nc2ccccc12)c1ccncc1	0.0%	-4.6%	36.8	4.9%	0.9%	-21.9%
CN(CC(=O)Nc1ccccc1Br)C(=O)c1ccccc1OCc1ccccc1Cl	4.0%	-17.0%	-82.2*	18.4µM*	/	?
O=C(CNC(=O)c1cccc2ccccc12)OC(C(=O)Nc1cc(C(F)(F)F)ccc1Cl)c1ccccc1 (stereo not given)	/	/	/	/	-2.6%	/
COc1cccc(C(=O)NCCSCc2c(F)cccc2Cl)c1	17.0%	4.6%	-65.2*	?	/	1.5%
Oc1ccccc1C1Nc2cccc3cccc(c23)N1	0.0%	-1.2%	9.9	?	-3.1%	?
CCc1ccc(NC(=S)N(CCCN2CCOCC2)Cc2ccccn2)cc1	-28.5%	-34.0%	1.3	2.0%	8.0%	1.6%
COc1ccc(C2SCC(=O)N2CCc2ccc(OC)c(OC)c2)cc1 (stereo not given)	-18.2%	-17.2%	2.5	5.17µM*	11.1%	7.31µM*
C=CCn1c(SCCN2C(=O)c3ccccc3C2=O)nc2scc(-c3ccc(F)cc3)c2c1=O	27.0%	-0.2%	0.0	-3.9%	/	-10.7%
Cc1cc(C)n(-c2nc(NCCN(C)C)c3c4c(sc3n2)COC(C)(C)C4)n1	?	-90.1%	/	23.1µM*	2.8%	?
Cc1ccc(S(=O)(=O)N/N=C/c2cccc3nccnc23)cc1	-29.2%	-40.6%	4.7	14.6µM*	8.6%	13µM*
Cc1ccccc1CNC(=O)C(=O)NCC(c1ccc2c(c1)OCO2)N1CCOCC1 (stereo not given)	-7.6%	2.5%	/	-12.8%	5.5%	1.8%
O=C(Nc1ccc(Oc2ccccc2)cc1)c1csc(COCCO)n1	-48.8%	-34.1%	61.7	?	/	?
CCOC(=O)c1ccccc1NC(=O)CSc1cn(CC(=O)N2CCOCC2)c2ccccc12	-2.0%	-15.9%	/	-21.5%	2.6%	-27.4%
CCCCOCCCNC(=O)C[C@@H]1C[C@@]2(C(=O)OCC)CCCC=C2N(Cc2ccc(Cl)cc2Cl)C1=O	/	/	-78.7*	18.4µM*	/	?
COc1ccc2c(c1)O[C@@H]1c3ccc(OC)cc3OCC21 (stereo not given in full)	/	/	/	13.5%	11.9%[56.1 µM]	4.2%
COc1ccccc1NC(=O)c1ccc2oc(=O)c(S(=O)(=O)c3ccccc3)cc2c1	1.6%	-1.0%	/	-2.3%	1.2%	-4.4%
SMILES	TGFb SMAD3 inh	HepG2 viability	IL-1B inflam inh	TDP1 cell noCPT	TDP1 inh	TDP1 cell CPT
CC(C)n1ncc2c(C(=O)NCCc3ccc(F)cc3)cc(C3CC3)nc21	2.2%	0.0%	?	23.1µM*	1.4%	?
CCCn1cc(S(=O)(=O)c2ccccc2)c(=O)c2cc(OC)c(OC)cc21	-0.7%	0.3%	?	17.1%	4.1%	-5.3%
O=C(O)/C(=C\c1cn(-c2ccccc2)nc1-c1cccnc1)NC(=O)c1ccccc1	13.1%	-3.3%	-0.3	24.0%	1.4%	-10.4%
CCCc1nc2c3ccccc3ccn2c1Cc1ccc(C)cc1	?	-27.3%	58.4	?	/	20.6µM*
CCOC(=O)[C@]12CCC=C1N(Cc1ccc(Cl)cc1Cl)C(=O)[C@H](CC(=O)NCCCN1CCCC1=O)C2	/	/	-12.0	?	/	18.4µM*
COC(=O)[C@@]1(Cc2ccc(OC)cc2)[C@H]2c3cc(C(=O)N(C)C)n(Cc4nc5ccccc5[nH]4)c3C[C@H]2CN1C(=O)c1ccccc1	/	/	/	/	19.5%	/
O=C(/C=C1\NC2(CCCC2)Cc2ccccc21)C(=O)N/N=C/c1ccccc1O	?	-35.8%	53.7	2.06µM*	5.3%	3.66µM*
Cc1nn(-c2ccccc2)c(C)c1C(=O)NCc1ccccc1F	-17.0%	-28.3%	-4.1	5.4%	2.2%	1.8%
CN=C1CC(SC)=C1c1ccc(C)cc1	-23.8%	-2.5%	-22.0	20.6µM*	2.6%	16.4µM*
CC(=O)c1ccc(OCCCOc2cccc3cccnc23)cc1	-27.9%	-14.7%	-69.8*	?	/	?
CC1Cc2ccccc2N1C(=O)COc1nc2ccccc2nc1N1CCOCC1 (stereo not given)	?	2.3%	-3.1	9.2µM*	1.1%	7.31µM*
Cc1ccccc1OCC(=O)NCC(=O)OCC(=O)c1ccc([N+](=O)[O-])cc1	0.5%	-1.8%	?	11.2µM*	0.4%	25.9µM*
Brc1ccc(N=NNc2ccccc2)cc1	-13.7%	-18.8%	11.2	-28.6%	12.3%	-23.9%
Cc1cccc(/C=C2/Sc3ccc(C(=O)N4CCOCC4)cc3NC2=O)c1	8.9%	13.4%	-13.0	?	1.9%	?
